# Screen size: about 5,600 compounds; about 390 (7%) showed an effect of 50% or more. What follows is part of a selection rich in strong results, with near analogues and random picks from the rest. Starred links: 1 amine or outer side, 2 acyl side, 3 side chain; linkers in the order of their positions; H or OH if unused. Positions of bridges follow the written chain, without caps; N, C: chain ends. Non-standard residues stand in square brackets, D forms with d. Residues, ends and D or L forms follow the SMILES beside them. *: point of attachment. pTerphenylCO(4''-OnC5H11) = CCCCCOc1ccc(-c2ccc(-c3ccc(C(=O)*)cc3)cc2)cc1; Orn(4R-OH,5R-OH) = O=C([C@H](C[C@@H](O)[C@@H](O)N[*:3])N[*:1])[*:2]; hTyr(3S-OH,4S-OH) = N[C@H](C(=O)O)[C@H](O)[C@@H](O)c1ccc(O)cc1; Pro(3S-OH,4S-Me) = C[C@H]1CN[C@H](C(=O)O)[C@H]1O; Hyp = O=C(O)[C@@H]1C[C@@H](O)CN1
# Biological target: T1, Protein deacetylase HDAC6 (Homo sapiens) (UniProt Q9UBN7)
# T1 sequence (whole entry): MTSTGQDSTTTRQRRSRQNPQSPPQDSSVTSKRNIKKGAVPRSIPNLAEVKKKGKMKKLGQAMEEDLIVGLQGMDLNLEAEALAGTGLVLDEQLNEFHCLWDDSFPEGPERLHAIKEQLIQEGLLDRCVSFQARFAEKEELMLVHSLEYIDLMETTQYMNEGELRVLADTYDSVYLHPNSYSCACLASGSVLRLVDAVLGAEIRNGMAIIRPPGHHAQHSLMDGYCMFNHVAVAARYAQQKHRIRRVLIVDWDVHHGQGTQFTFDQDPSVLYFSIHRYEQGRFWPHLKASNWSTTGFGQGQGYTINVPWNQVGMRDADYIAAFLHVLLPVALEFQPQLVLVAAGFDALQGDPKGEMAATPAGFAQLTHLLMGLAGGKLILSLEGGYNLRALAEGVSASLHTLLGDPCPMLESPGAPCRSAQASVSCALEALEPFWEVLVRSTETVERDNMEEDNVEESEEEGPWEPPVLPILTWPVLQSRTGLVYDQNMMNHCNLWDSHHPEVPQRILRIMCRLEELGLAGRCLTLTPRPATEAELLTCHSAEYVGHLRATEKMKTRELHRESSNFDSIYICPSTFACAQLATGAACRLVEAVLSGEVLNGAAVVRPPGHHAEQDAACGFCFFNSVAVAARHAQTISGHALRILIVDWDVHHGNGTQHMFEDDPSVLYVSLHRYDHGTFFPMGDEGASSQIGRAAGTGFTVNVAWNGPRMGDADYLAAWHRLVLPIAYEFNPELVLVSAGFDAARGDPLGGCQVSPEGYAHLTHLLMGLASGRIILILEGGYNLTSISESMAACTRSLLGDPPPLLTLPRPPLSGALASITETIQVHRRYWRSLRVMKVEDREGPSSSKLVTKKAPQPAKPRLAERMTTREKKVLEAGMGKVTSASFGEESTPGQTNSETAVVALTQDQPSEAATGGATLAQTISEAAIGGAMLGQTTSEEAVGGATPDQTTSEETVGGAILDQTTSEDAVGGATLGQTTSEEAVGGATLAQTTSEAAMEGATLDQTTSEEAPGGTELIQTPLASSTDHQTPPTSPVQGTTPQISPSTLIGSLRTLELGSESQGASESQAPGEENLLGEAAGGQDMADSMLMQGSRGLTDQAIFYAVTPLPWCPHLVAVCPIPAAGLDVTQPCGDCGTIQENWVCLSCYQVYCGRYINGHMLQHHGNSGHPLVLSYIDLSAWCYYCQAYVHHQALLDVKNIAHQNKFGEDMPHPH
# Conditions: at 10 µM
row,Structure (SMILES),inhibition [%]
1,CCN(CC)CCNC(=O)c1ccccc1I,13.2
2,Cc1ccc(-c2csc(NC(=O)c3ccccc3)n2)c(C)c1,61.3
3,COC(=O)N1CC[C@@H]2[C@H]1CCC[C@@]2(O)C#Cc1cccc(C)c1,29.3
4,C[C@H](/C=C/[C@H](C)C(C)(C)O)[C@H]1CC[C@H]2/C(=C/C=C3C[C@@H](O)C[C@H](O)C3)CCC[C@]12C,9.32
5,CC(C)C(N)=O,26.5
6,Cc1[nH]cnc1-c1ccc(Cl)cc1,80.5
7,"CCCCCOc1ccc(-c2ccc(-c3ccc(C(=O)N[C@H]4C[C@@H](O)[C@@H](O)NC(=O)[C@@H]5[C@@H](O)[C@@H](C)CN5C(=O)[C@H]([C@@H](C)O)NC(=O)[C@H]([C@H](O)[C@@H](O)c5ccc(O)cc5)NC(=O)[C@@H]5C[C@@H](O)CN5C(=O)[C@H]([C@@H](C)O)NC4=O)cc3)cc2)cc1 ({pTerphenylCO(4''-OnC5H11)}-[Orn(4R-OH,5R-OH)]T[Hyp][hTyr(3S-OH,4S-OH)]T[Pro(3S-OH,4S-Me)]; lactam 1-C)",16.9
8,CCOC(=O)[C@H](CCc1ccccc1)N[C@@H](C)C(=O)N1Cc2cc(OC)c(OC)cc2C[C@H]1C(=O)O,-0.68
9,C[N+]1(CC2CC2)[C@@H]2C[C@@H](OC(=O)[C@H](CO)c3ccccc3)C[C@H]1[C@@H]1O[C@@H]12 (stereo partly specified),-9.14
10,NC(=O)c1cccc(-c2cccc(OC(=O)NC3CCCCC3)c2)c1,95.1
11,O=C(NOCCO)c1ccc2cncn2c1Nc1ccc(I)cc1F,1.39
12,C[C@@H]1CN(CCCn2c3ccccc3c3ccccc32)C[C@H](C)N1,1.8
13,CN1CC[C@@]2(C)c3cc(O)ccc3N(C)[C@H]12,6.94
14,COc1ccc2nc3ccc(Cl)cc3c(SCCCN)c2c1,31.8
15,Cc1cc(OCc2nc(-c3ccccc3Cl)cs2)ccc1OCC(=O)O,33.8
16,CCc1ccc(C2=CC(C)(C)Sc3ccc(C#Cc4ccc(C(=O)O)cc4)cc32)cc1,63
17,c1ccc2c(c1)Nc1ccccc1S2,74.6
18,CNC(=O)COC(=O)NCCC1CCN(c2cccc(C)n2)CC1,23.1
19,COc1cc(OC)nc(O[C@H](C(=O)O)C(OC)(c2ccccc2)c2ccccc2)n1,-2.76
20,C[n+]1ccccc1CN=O,10.8
21,Cc1nc(N(C)C(=O)Cc2ccc(-c3ccccn3)cc2)sc1S(N)(=O)=O,23.9
22,O=C(NNc1ccccc1)c1ccncc1,19
23,Cc1c(C(=O)Nc2ccc(N3CCC(N4CCOCC4)CC3)c(C#N)c2)cnn1-c1ccc(Cl)cc1,9.57

row,Structure (SMILES),inhibition [%]
1,COC(=O)c1ccc2c(c1)nc(NC(=O)c1ccccc1)n2CCCc1ccccc1,-9.35
2,CCC(CC)C(c1ccc(Nc2nc3ccccc3s2)cc1)n1cncn1 (stereo unspecified),11.9
3,CC(=O)N[C@H]1[C@@H](OC(C)C)O[C@H](COC(C)=O)[C@@H](OC(C)=O)[C@@H]1OC(C)=O,-0.18
4,CC(C)Cc1ccc(C(C)C(=O)NCCO)cc1 (stereo unspecified),5.6
5,OCCn1cc(-c2ccc3c(c2)CC/C3=N\O)c(-c2ccncc2)n1,-0.22
6,Cc1ccccc1N1CCN(S(=O)(=O)CC23CCC(C[C@@H]2NC(=O)[C@@H](N)CCS(C)(=O)=O)C3(C)C)CC1 (stereo partly specified),2.99
7,CCOc1ccc(/C=C2\NCCc3cc(OCC)c(OCC)cc32)cc1OCC,7.94
8,O=C(N[C@H]1CN2CCC1CC2)c1c[nH]c2ccsc2c1=O,10.3
9,COc1nc2ccc(Br)cc2cc1[C@@H](c1ccccc1)[C@@](O)(CCN(C)C)c1cccc2ccccc12,73.7
10,CN1c2c(oc(=O)n(-c3ccccn3)c2=O)-c2ccccc2S1(=O)=O,16.6
11,C[C@H](N)C(=O)N[C@@H](CCC(N)=O)C(=O)O (H-Ala-Gln-OH),-3.39
12,CO[C@@H]1[C@H](O)[C@@H](CO)O[C@H]1n1cnc2c(NC3CCCCC3)ncnc21,13.2
13,Cc1cc2c(F)c(Oc3ncnn4cc(OC[C@@H](C)OC(=O)[C@H](C)N)c(C)c34)ccc2[nH]1,48.1
14,CO[C@@H](C(=O)N1Cc2[nH]nc(NC(=O)c3ccc(N4CCN(C)CC4)cc3)c2C1)c1ccccc1,21.1
15,NS(=O)(=O)c1ccc2c(c1)C1C=CCC1C(c1ccc(Br)cc1)N2 (stereo unspecified),8.71
16,Cc1ccc(NC(=O)CCCCCC(=O)Nc2ccccc2N)cc1,-2.93
17,COc1ccc(C(=O)CCC(=O)O)c2ccccc12,0.61
18,O=C(O)C1CSCN1 (stereo unspecified),8.04
19,O=C1c2cccc(O)c2C(=O)c2c(O)cc(CO)cc21,53.1
20,CSc1nc(N)cc(Oc2ccc(-c3nnc(Nc4cccc(C(F)(F)F)c4)[nH]3)cc2)n1,10.4
21,CN(C)c1cccc(Oc2cnc(Nc3cccc(O)c3)nc2)c1,30.8
22,OC[C@H]1O[C@H](O)C[C@@H](O)[C@@H]1O,-3.53
23,CCCSc1ccc2[nH]c(NC(=O)OC)nc2c1,58.8

# From ChEMBL document CHEMBL4808148, “HDAC6 screening dataset using tau-based substrate in an enzymatic assay yields selective inhibitors and activators” (2021)
